The results in this text go back to ChEMBL document CHEMBL4513146, “CO-ADD screening of Karazin Kharkiv National University (Ukraine) compounds”.

The term Inhibition denotes the relative decrease from the control value, in per cent.

SMILES strings stand for the structures. Potency and affinity values are given separately.

For the assay, the system named is Candida albicans. The conditions noted are these: Concentration 32 ug.mL-1; ASSAY_TEST Inhibition of Fungal Growth; detection method Absorption (OD530).
Consider `CCCCOc1ccc(-c2cc3c4nnc(SCC(=O)Nc5ccc(C)c(F)c5)n4ccn3n2)cc1`, for which the Inhibition came out at 11.03%. The same measure for `Cc1ccc(Oc2nccn3c(=O)n(CC(=O)Nc4cccc(Br)c4)nc23)cc1`: 24.3%.

For `COC(=O)c1ccc(NC(=O)Cn2nc3nc(N4CCCCCC4)ccn3c2=O)cc1`, the Inhibition was 5.24%. With `Cc1cc(C)cc(Oc2nccn3c(=O)n(CC(=O)Nc4cccc(Cl)c4)nc23)c1` the figure was 0.52%; with `COc1ccc(NC(=O)Cn2nc3c(Oc4cccc(OC)c4)nccn3c2=O)cc1`, 3.75%; with `CCOc1ccc(-n2ccn3c(SCC(=O)Nc4ccc(Cl)cc4)nnc3c2=O)cc1`, 3.69%. The same measure for `COc1ccc(-c2cc3c4nn(CC(=O)Nc5ccc(C)c(F)c5)c(=O)n4ccn3n2)cc1`: 28.75%. Regarding `O=S(=O)(c1ccc2nncn2c1)N(Cc1cccc(Cl)c1)c1ccccc1`, the Inhibition is -1.59%. For `CCOC(=O)c1ccccc1NC(=O)Cn1c(=O)c2nnc(C(C)C)n2c2ccccc21`, the Inhibition is 1.04%. Take `CCc1nnc2c(S(=O)(=O)N(Cc3cccc(OC)c3)c3ccccc3)cccn12`: the Inhibition came to 4.76%. Consider `Cc1ccc(C)c(CN(c2cccc(Cl)c2)S(=O)(=O)c2cccn3c(C)nnc23)c1`, for which the Inhibition stood at 2.43%.

With `CCOc1ccc(-n2ccn3c(SCC#N)nnc3c2=O)cc1`, the Inhibition is 1.02%. With `CC(C)c1ccc(NC(=O)Cn2nc3c(Sc4ccccc4)nccn3c2=O)cc1` the figure was 23.16%; with `CCCc1nnc2c(=O)n(CC(=O)Nc3ccc(Br)cc3F)c3ccccc3n12`, 6.6%. With `COc1ccccc1N1CCN(C(=O)CSc2nc3ccccc3n3cnnc23)CC1` the figure was 2.74%.
